Assay outcomes as filed in PubChem BioAssay.
A selection: hits, their analogues and other compounds. The true share with any hit is near 2.3%.
M1 ag parental: counter-screen for M1 agonists: effect in parental CHO-K1 cells. Fluo-8 calcium fluorescence; scaled to maximal ATP response, vehicle zero. activation, % at 3 µM. 360,000 compounds, 0.48% hits. AID 602248, 2012; in the data active = activation above about 15%;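 also: untransfected CHO-K1 host cells lacking M1 receptor as counterscreen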
CHRM1 PAM: human M1 muscarinic receptor positive allosteric modulators, primary screen, CHO-K1 cells, Fluo-8 calcium fluorescence, 1536-well; activation, % at 3 µM; Muscarinic acetylcholine receptor M1 (Homo sapiens), P11229; CHO-K1 hM1, ACh EC20; 0% = ACh EC20, 100% = maximal ACh; AID 588819, 2011; 360,000 compounds, 0.088% hits; in the data active = activation above about 19%, passing the limit was not always enough
Target sequence (P11229 whole entry, looked up): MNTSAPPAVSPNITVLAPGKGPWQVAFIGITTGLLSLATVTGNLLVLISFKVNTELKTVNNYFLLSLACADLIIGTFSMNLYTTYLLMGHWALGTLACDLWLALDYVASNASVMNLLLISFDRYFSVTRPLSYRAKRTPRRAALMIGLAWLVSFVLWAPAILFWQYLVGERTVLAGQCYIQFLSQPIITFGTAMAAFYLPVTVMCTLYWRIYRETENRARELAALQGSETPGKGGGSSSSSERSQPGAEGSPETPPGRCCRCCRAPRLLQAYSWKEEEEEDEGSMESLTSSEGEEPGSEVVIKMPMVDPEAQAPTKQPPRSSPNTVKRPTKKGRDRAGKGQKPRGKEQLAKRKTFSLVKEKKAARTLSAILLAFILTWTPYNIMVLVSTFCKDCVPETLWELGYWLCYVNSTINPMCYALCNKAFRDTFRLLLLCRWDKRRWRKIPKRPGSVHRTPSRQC
M1 ag: human M1 muscarinic receptor agonists, primary screen, Fluo-8 calcium fluorescence, CHO-K1 cells, HTS; Muscarinic acetylcholine receptor M1 (Homo sapiens), P11229; CHO-K1 hM1, agonist mode; 0% DMSO, 100% acetylcholine EC100; activation, % at 3 µM; 360,000 compounds, 0.33% hits;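 active = activation above the run's mean compound activation plus 3 SD, cut at about 16% in these data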;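 also: peak over basal fluorescence ratio within a 140 s kinetic read after compound addition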
M1 PAM parental: nonselective calcium activators in parental CHO-K1 cells, primary screen, counter-screen for M1 PAM project, cell-based, Fluo-8 calcium fluorescence, full deck, 1536-well; activation, % at 3 µM; ATP EC20; 0% at ATP EC20, 100% at ATP max; 360,000 compounds, 0.02% hits;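 active = activation above the run cutoff, the mean activation of all test compounds plus 3 SD, cut at about 40% in these data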;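 also: peak over basal fluorescence ratio in a 140 s read after ATP addition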
CHRM1 antagonist: human M1 muscarinic receptor antagonists, primary screen, CHO-K1 cells, Fluo-8 calcium fluorescence, 1536-well | CHO-K1 hM1, ACh EC80 antagonist | inhibition, % at 3 µM | 360,000 compounds, 1.3% hits | AID 588852, 2011;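 active = percent inhibition above its own plate's cutoff, namely the mean of that plate's compound wells plus 3 SD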;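 also: peak over basal fluorescence ratio during 140 s after agonist addition; 0% = ACh EC80 plus DMSO and 100% = DMSO alone without agonist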
CHO-K1 Ca antag: counter-screen for M1 antagonists: effect in parental CHO-K1 cells. ATP-induced calcium, Fluo-8 fluorescence. inhibition, % at 3 µM. 360,000 compounds, 0.6% hits. AID 602250;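 active = inhibition above a per-plate cutoff, the plate's mean sample inhibition plus 3 SD, cut at about 24% in these data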;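 also: 0% = DMSO plus EC80 ATP and 100% = DMSO alone without ATP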
* = called active by the depositor.

SMILES	M1 ag parental	CHRM1 PAM	M1 ag	M1 PAM parental	CHRM1 antagonist	CHO-K1 Ca antag
O=C(Nc1nnc(SCc2c(Cl)cccc2Cl)s1)C1CC(=O)N(c2ccc3c(c2)OCCO3)C1 (centres undefined)	1	2	-5	17	33*	-18
O=C(Nc1ccc(C(=O)N2CCCC2)cc1)C1CCC1	1	4	-1	13	-2	-10
COc1ccc(CNc2ncnc3c2[nH]c2cc(OC)c(OC)cc23)cc1	3	-10	-3	-26	20	14
Cc1onc(-c2c(Cl)cccc2Cl)c1C(=O)Nc1ccc(C(N)=O)cc1	3	10	-3	6	-13	-6
COc1cc(NC(=O)c2cc([N+](=O)[O-])ccc2NC(=O)CN2CCN(c3ccccn3)CC2)cc(OC)c1	2	-11	-4	-2	34*	-4
CC(CO)NS(=O)(=O)c1cccc(Cl)c1F (centres undefined)	1	5	-3	17	-5	-8
CCOC(=O)C1CCCN(C(=O)c2sc3nc(-c4ccc(OC)cc4)cn3c2C)C1 (centres undefined)	0	-6	28*	15	-1	-5
Cc1ccc(-c2c(C(=O)N/N=C/c3ccco3)nnn2-c2nonc2N)cc1	16*	-3	7	28	9	-7
CCc1nc2c(OCc3ccc(Cl)cc3Cl)cccn2c1N(C)C(=O)c1ccccc1F	1	2	-7	2	-11	6
CCCCCCCCCCn1c2c(c(=N)c3c1CCC3)CCC2	4	-12	-1	17	35*	18
Cc1ccc(S(=O)(=O)CCC(=O)OCC(=O)c2c(N)n(CC(C)C)c(=O)n(C)c2=O)cc1	18*	-12	2	-6	23	4
Cn1c(-c2ccc3c(c2)OCO3)cnc1NCc1cccc(O)c1	0	-35	-16	-5	29*	-3
O=c1oc(-c2ccccc2NS(=O)(=O)c2ccc(F)cc2)nc2ccccc12	0	2	-2	-6	-1	-12
O=c1c2[nH]cnc2n(-c2cccc(Br)c2)c(=O)n1Cc1ccccc1	4	3	5	-10	6	-2
CC(C)(C)c1ccc(C(=O)CCC(=O)OCC(=O)NCCc2ccc(S(N)(=O)=O)cc2)cc1	20*	-19	2	-11	47*	13
Cc1nn(C)c(C)c1CNC(=O)c1nn2c(c1Cl)NC(c1cccs1)CC2C(F)(F)F (centres undefined)	0	-4	-2	-7	-8	-2
CN(C)c1ccc(CN2CCC(C(=O)NC(c3ccc(Cl)cc3)c3cnccn3)CC2)cc1 (centres undefined)	0	-4	-8	-4	-3	-2
Cc1ccccc1C(=O)OC1CCCN(C)C1 (centres undefined)	0	-11	-9	3	11	1
Cc1cc(C(=O)CSc2ncnc3ccccc23)c(C)n1C1CC1	9	-7	-1	-1	7	-5
Cc1cccc(-n2cc(-c3ccccc3)c3c(N4CCOCC4)ncnc32)c1	5	-16	-5	-8	38*	1
S=C(NCCCc1cnc[nH]1)NCCCN(Cc1ccc(Cl)cc1)c1ccc(Br)cn1	1	-9	-10	7	5	-4
CN(C(=O)c1cccc(NC(=O)C2CCN(C(=O)OC(C)(C)C)CC2)c1)C1CCCCC1	9	-3	-6	3	-6	-23
CCCCCOc1ccc(NC(=O)C(=O)NCC2CCCN2CC)cc1 (centres undefined)	0	-14	-14	-18	8	25*
Cc1ccccc1-c1nc2cc(NC(=O)C3CC3)ccc2o1	1	4	-1	14	-8	-8
CCNc1nc(NC(C)(C)C)nc(N2CCCCC2)n1	5	-28	-11	21	86*	-8
